Source: PubChem BioAssay (EPA / NIEHS)
Values joined by “and” are separate entries in the source; they are usually repeats but may differ in a detail not shown here. Equal entries are not always repeated. Records with an inconclusive call do not appear. More than one record can exist for a structure, and the calls need not agree. Active and inactive are the calls of the source. The calls were made as follows, unless noted: active = hit-call score of the fitted dose curve at least 0.9, where 1 is the maximum; inconclusive = response in the unintended direction; inactive = score below 0.9.

Experiments:
[1] = read-out: UDP glucuronosyltransferase (UGT1A1), UGT1A1 (gene 54658); assay: LTEA_HepaRG_UGT1A1: Life Technologies and Expression Analysis (LTEA) Assay for UDP glucuronosyltransferase (UGT1A1) using HepaRG (AID 2283538; active = hit-call score of the fitted dose curve at least 0.9, where 1 is the maximum; inactive = score below 0.9); conditions: mRNA level, 48 h; actives raise or lower the signal
How it was run: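 HepaRG, 48 h chemical exposure (top 100 uM, half-log 8-pt, 0.5% DMSO vehicle), duplicate wells; qRT-PCR (TaqMan, Fluidigm array) for UGT1A1 mRNA, housekeeping-normalized; bidirectional curve fit vs DMSO baseline.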

[2] = read-out: UDP glucuronosyltransferase (UGT1A6), UGT1A6 (gene 54578); assay: LTEA_HepaRG_UGT1A6: Life Technologies and Expression Analysis (LTEA) Assay for UDP glucuronosyltransferase (UGT1A6) using HepaRG (AID 2283539; active = hit-call score of the fitted dose curve at least 0.9, where 1 is the maximum; inactive = score below 0.9); conditions: mRNA level, 48 h; actives raise or lower the signal
How it was run: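 Measures mRNA change in HepaRG hepatic cells exposed 48 h to chemicals (eight-point, maximum 100 uM, 0.5% DMSO vehicle) in serum-free induction medium. Expression normalized to endogenous controls; DMSO served as negative control and baseline.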

[3] = read-out: X-box binding protein 1 (XBP1), XBP1 (gene 7494); assay: LTEA_HepaRG_XBP1: Life Technologies and Expression Analysis (LTEA) Assay for X-box binding protein 1 (XBP1) using HepaRG (AID 2283540; active = hit-call score of the fitted dose curve at least 0.9, where 1 is the maximum; inactive = score below 0.9); conditions: mRNA level, 48 h; actives raise or lower the signal
How it was run: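 Eight concentrations (half-log, highest 100 uM, 0.5% DMSO) tested in duplicate on HepaRG cells over 48 h in serum-free induction medium; qRT-PCR of XBP1 normalised to ACTB, GAPDH, POLR2A.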

[4] = LTEA_HepaRG_LDH_cytotoxicity: Cytotoxicity Assessment in the Life Technologies and Expression Analysis (LTEA) Assay (AID 2283563);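 as to AC50: LDH activity released into spent culture medium as a marker of cell death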
How it was run: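 Spent-medium LDH after 48 h chemical exposure of HepaRG cells in serum-free induction medium; eight concentrations, half-log dilutions from 100 uM, duplicate wells, fitted upward relative to 0.5% DMSO.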

[5] = ATG_XTT_Cytotoxicity: Cytotoxicity Assessment in the Attagene TRANS-FACTORIAL HepG2 Assay (AID 2283584);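 as to AC50: XTT signal for cell number as viability in transfected HepG2 cells; cells exposed to compound for 24 h before reading; active means loss of viability signal versus DMSO baseline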
How it was run: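 24 h chemical exposure of reporter-transfected HepG2; XTT signal loss vs DMSO indicates cytotoxicity.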

[6] = TOX21_p53_BLA_p2_viability: Viability Assessment in the Tox21 HCT-116 p53 Agonism Beta-lactamase Assay, Phase 2 (AID 2283591);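 also: compound exposure lasted 16 h at 37 °C; actives lower the ATP signal meaning cytotoxicity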
How it was run: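 Cytotoxicity readout: CellTiter-Glo ATP luminescence, 30 min at room temperature, after the beta-lactamase read. Cells were HCT116 exposed 16 h at 37C to compounds pin-transferred at 217-fold dilution from DMSO stocks.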

[7] = biological target: Cellular tumor antigen p53 (Homo sapiens) (UniProt P04637); assay: TOX21_p53_BLA_p3_ratio: Tox21 HCT-116 p53 Agonism Beta-lactamase Assay, Ratio, Phase 3 (AID 2283596)
Cellular tumor antigen p53 (Homo sapiens), sequence (P04637 whole entry, looked up): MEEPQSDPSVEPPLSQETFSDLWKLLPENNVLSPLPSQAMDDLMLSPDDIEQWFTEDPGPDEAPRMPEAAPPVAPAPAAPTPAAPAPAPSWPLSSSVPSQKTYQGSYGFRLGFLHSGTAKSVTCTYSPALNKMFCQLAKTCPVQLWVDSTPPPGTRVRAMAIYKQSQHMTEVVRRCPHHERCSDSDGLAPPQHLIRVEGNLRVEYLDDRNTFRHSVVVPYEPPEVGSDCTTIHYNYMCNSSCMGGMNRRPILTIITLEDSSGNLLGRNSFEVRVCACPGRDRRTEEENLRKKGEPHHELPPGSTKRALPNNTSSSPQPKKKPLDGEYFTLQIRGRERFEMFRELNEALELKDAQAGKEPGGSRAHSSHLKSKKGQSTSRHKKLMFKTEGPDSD
How it was run: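 Cells were seeded at 4000/well, rested 5 h at 37C, then dosed with DMSO compound solutions (217-fold dilution) for 16 h. CCF4-AM substrate was loaded for 2 h at room temperature, and the 460/530 nm emission ratio was fitted for gain of signal versus DMSO.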

[8] = TOX21_p53_BLA_p4_viability: Viability Assessment in the Tox21 HCT-116 p53 Agonism Beta-lactamase Assay, Phase 4 (AID 2283597);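 also: hits lower the luminescence signal meaning cytotoxicity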
How it was run: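 In this multiplexed secondary endpoint, HCT116 cells (4000 per well, compound at 5 h, 16 h treatment) received CellTiter-Glo after the beta-lactamase read. Luminescence after 30 min RT reflects ATP, and falling signal marks cytotoxicity.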

[9] = biological target: Cellular tumor antigen p53 (Homo sapiens) (UniProt P04637); assay: TOX21_p53_BLA_p2_ratio: Tox21 HCT-116 p53 Agonism Beta-lactamase Assay, Ratio, Phase 2 (AID 2283592)
How it was run: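 DMSO-normalized, positive-direction endpoint derived from the 460 nm/530 nm FRET ratio in HCT116 p53 beta-lactamase reporter cells exposed 16 h at 37C and loaded with CCF4-AM for 2 h.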

[10] = TOX21_p53_BLA_p3_viability: Viability Assessment in the Tox21 HCT-116 p53 Agonism Beta-lactamase Assay, Phase 3 (AID 2283593);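 also: cells exposed to compound for 16 h before reading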
How it was run: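 Cellular ATP was quantified by CellTiter-Glo luminescence, read after 30 min at room temperature. Beforehand, HCT116 cells (4000/well) received compound 5 h post-seeding, 217-fold diluted from DMSO, then incubated 16 h at 37C.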

Measured: AC50

CCCOC(=O)c1ccc(O)cc1
not listed: [9] | [10]
inactive: all other assays above

O=c1c(-c2ccc(O)cc2)coc2cc(O)ccc12
not listed: [9] | [10]
inactive: all other assays above

CN(C)C=O
not listed: [6] | [10]
inactive: all other assays above

CCN(CC)CCNc1ccc(CNC=O)c2sc3ccc(OC)cc3c(=O)c12
active: [1] 44 µM | [2] 72 µM | [3] 30.6 µM | [4] 80.1 µM | [7] 18.7 µM
inactive: [6] | [8]

Cc1cc(CCN2CCN(c3nsc4ccccc34)CC2)cc2c1NC(=O)CC2(C)C
active: [1] 91.6 µM | [2] 79.5 µM | [4] 76.8 µM | [6] 60.5 µM | [10] 19.9 µM | [8] 74.3 µM
inactive: [3] | [7]

NC(=O)N1C(=O)C(C(=O)c2cc(Cl)cs2)c2cc(F)c(Cl)cc21 (stereo not drawn)
inactive: [6] | [8]
active: [1] 38.7 µM | [2] 57 µM | [3] 12.9 µM | [4] 15.8 µM | [7] 2.59 µM

CCC(C)(C)C1CCC(O)CC1 (stereo not drawn)
not listed: [6] | [8] | [10]
inactive: all other assays above

C[C@@H]1C[C@H]2[C@@H]3CCC4=CC(=O)C=C[C@]4(C)[C@@]3(F)[C@@H](O)C[C@]2(C)[C@@]1(O)C(=O)COP(=O)(O)O
inactive: [1] | [2] | [3] | [4] | [5] | [8]

O=C(OCCOCCOC(=O)c1ccccc1)c1ccccc1
not listed: [6] | [10]
inactive: all other assays above

OC1CCCCC1
not listed: [6] | [10]
inactive: all other assays above

CCCCCCC(=O)O
not listed: [6] | [9] | [10]
inactive: all other assays above

CC(O)C(=O)O (stereo not drawn)
inactive: [5] | [7]

CC(C)(C)c1cc(C(C)(C)C)c(O)c(C(C)(C)C)c1
active: [1] 13.9 µM | [2] 14.5 µM
not listed: [5] | [10]
inactive: all other assays above

Cc1cc(C)c(O)c(C)c1
inactive: [2] | [3] | [4] | [7] | [8]
active: [1] 8.27 µM

CC[C@H](C)[C@@H](C(=O)O)n1sc2ccccc2c1=O
inactive: [1] | [2] | [3] | [4] | [7] | [8]

N#C[C@@H]1CC(F)(F)CN1C(=O)CNC1CC2CCC(C1)N2c1ncccn1 (stereo partly drawn)
inactive: [1] | [2] | [3] | [4] | [6] | [8]

CCCOc1sc(C(=O)N2CCC(c3cc(CN)ccc3F)CC2)c(C)c1Br
active: [6] 43.2 µM | [7] 80.4 µM | [8] 31.7 µM
inactive: [1] | [2] | [3] | [4]

Cc1ccc(S(=O)(=O)O)c(C)c1
inactive: [5] | [7] | [8]

CC(=O)NC1(c2cccc(F)c2)CCN(CC[C@@]2(c3ccc(Cl)c(Cl)c3)CN(c3ccccc3)C(=O)CO2)CC1
active: [1] 41.5 µM | [6] 57.1 µM | [7] 71.6 µM | [8] 46.2 µM
inactive: [2] | [3]

COCC(C)O (stereo not drawn)
not listed: [6] | [9] | [10]
inactive: all other assays above

COc1ccc([N+](=O)[O-])cc1N
active: [1] 50 µM
not listed: [6] | [9] | [10]
inactive: all other assays above

CC1=C(/C=C/C(C)=C/C=C/C(C)=C/C(=O)O)C(C)(C)CCC1
inactive: [3] | [4] | [5] | [9] | [7]
active: [1] 13 µM | [2] 16.9 µM | [7] 85.7 µM

c1ccc2c(c1)ccc1ccccc12
active: [1] 7.77 µM
not listed: [9] | [10]
inactive: all other assays above

O=C(O)Cc1cc(I)c(Oc2cc(I)c(O)c(I)c2)c(I)c1
active: [1] 61.5 µM | [2] 62.2 µM | [4] 61.9 µM | [6] 24.1 µM | [7] 28.2 µM | [8] 30.9 µM
inactive: [3] | [5]

CC(C)CCCCCCOC(=O)CCCCC(=O)OCCCCCCC(C)C
inactive: [1] | [2] | [3] | [4] | [6] | [8]

c1ccc2c(c1)Cc1ccccc1-2
not listed: [5] | [9]
inactive: all other assays above

O=C1OC2(c3ccccc31)c1cc(Br)c(O)c(Br)c1Oc1c2cc(Br)c(O)c1Br
inactive: [5] | [6] | [8]

CN1CCN(c2ccccc2/C=C2\SCCN(c3ccc(Cl)c(Cl)c3)C2=O)CC1
inactive: [2] | [3] | [6] | [7] | [8]
active: [1] 50 µM | [4] 69.7 µM

CCCCCCCCCCCCCC[N+](C)(C)C
inactive: [5] | [7]
active: [5] 36.8 µM | [6] 49.1 µM and 13.3 µM and 33.7 µM | [7] 39.8 µM and 14.6 µM | [8] 52.4 µM and 13.2 µM and 35.4 µM

C=C(C)C(=O)OCCC(F)(F)C(F)(F)C(F)(F)C(F)(F)C(F)(F)C(F)(F)F
not listed: [6] | [9] | [10]
inactive: all other assays above

CC(O)CO (stereo not drawn)
not listed: [4] | [5] | [10]
inactive: all other assays above

CCCCCCCCOC(=O)CCCCCCCCC(=O)OCCCCCCCC
not listed: [6] | [9] | [10]
inactive: all other assays above

NC(=O)N(O)[C@@H]1C=C[C@H](Oc2cccc(Oc3ccc(F)cc3)c2)C1
active: [1] 75.5 µM | [2] 75.8 µM | [3] 28.2 µM | [4] 73.5 µM | [9] 66.5 µM | [8] 84.2 µM
inactive: [6] | [10] | [7]

CCc1nn(C2CCCCC2)c2cc(C3(C#N)CCC(C(=O)O)CC3)ccc12 (stereo not drawn)
active: [1] 11.8 µM | [7] 73.5 µM
not listed: [5] | [9]
inactive: all other assays above

CCCCOCCO
inactive: [1] | [2] | [3] | [4] | [5] | [7]
